Each structure is given as a SMILES string. The source made the active and inactive calls. Where a call stands in place of a potency, no number is given. Calls follow the shape of the full dose curve. Square brackets hold non-standard residues; d marks the D form. Peptide text beside a SMILES is read from it. Orn = NCCC[C@H](N)C(=O)O

This experiment is described as follows: qHTS profiling of Chloroquine Analogs as inhibitors of Plasmodium falciparum (DD2) proliferation. The settings on record: Potency: Plasmodium falciparum Dd2 proliferation inhibition; series mostly up to 28.7 µM. The text has this:
Plasmodium falciparum is a virulent malarial parasite that kills 1-2 million people worldwide each year. Transmitted by mosquitoes, the sporozoite form of the parasite enters the blood stream to infect hepatocytes, where they become merozoites that infect red blood cells (erythrocytes). Within erythrocytes, merozoites begin a […] cycle of growth and division, after which the parasite is released to infect new red blood cells. Gametocytes, which form within erythrocytes as well, circulate in the bloodstream and are ingested by the mosquito, thereby completing the life cycle. To profile malarial isolates for differential chemical responses and to identify inhibitors of malarial growth, an assay that measures P. falciparum growth and replication within erythrocytes was employed. This assay uses a DNA binding fluorescent dye (SYBR Green) to detect parasite DNA following cell lysis. Because mature erythrocytes lack DNA, only Plasmodium-derived DNA is detected.
The SYBR Green viability assay was adapted from a method described previously (Plouffe et al., 2008). For screening 3 ul culture medium was dispensed into 1536 well black clear bottom plates (Aurora Biotechnologies) using a Multidrop Combi (Thermo Fisher Scientific Inc.), 23 nL compounds in DMSO were added by a pin tool (Kalypsys), and 5 ul of erythrocytes infected with P. falciparum (0.3% parasitemia, 2.5% hematocrit final concentration) were added. The plates were incubated at 37 C in a humidified incubator in 5% CO2 for 72 h, and 2 ul lysis buffer (20 mM Tris HCl, 10 mM EDTA, 0.16% saponin, 1.6% triton X, 10X SYBR Green I supplied as 10,000X […] by Invitrogen) was added to each well. The plates were mixed for 25 sec with gentle shaking and incubated overnight at room temperature in the dark. The following morning, fluorescence intensity at 485(14) nm excitation and 535(25) nm emission wavelengths was measured on an EnVision (Perkin Elmer) plate reader. Plate reads were normalized relative to the control inhibitor (0.29 uM artemisinin) and vehicle (DMSO) wells present on each plate and then corrected by an algorithm using vehicle-only control plates at the beginning and end of the compound plate stack.
Regarding `CNCCCCOc1ccccc1Cc1ccccc1`, the Potency entry was “inactive”.

Regarding `COc1cc2c(Nc3ccc(NC(=O)c4ccccc4)cc3)ncnc2cc1OCCCN1CCOCC1`, the Potency was 749 nM (active).

As to `C[C@@H]1[C@@H](C(=O)C[C@H]2O[C@@H]3O[C@]4(C)CC[C@@H]5[C@H](C)CC[C@@H]([C@H]2C)[C@@]35OO4)O[C@@H]2O[C@]3(C)CC[C@H]4[C@H](C)CC[C@@H]1[C@@]24OO3`, the Potency is 1.3 nM (active).

In the case of `Cn1cncc1[C@@](N)(c1ccc(Cl)cc1)c1ccc2c(c1)c(-c1cccc(Cl)c1)cc(=O)n2C`, the Potency entry was “inactive”.

Take `C=CC(C)=C[C@@]1(C)SC(=O)C(C)=C1O`: the Potency entry is “inactive”.

For `C[C@@H]1Cc2c([nH]c3cc(Cl)c(F)cc23)[C@]2(N1)C(=O)Nc1ccc(Cl)cc12`, the Potency entry is “inactive”.

On to `CCCCCCCCCCOc1cc2c(=O)c(C(=O)OCC)c[nH]c2cc1OCC`, for which the Potency result was “inactive”.

Consider `CNCCC(Oc1ccccc1OC)c1ccccc1` (configuration not stated), for which the Potency entry is “inactive”.

For the compound `CN(C)CC/C=C1\c2ccccc2COc2ccccc21`, the Potency was 1430 nM (active).

Consider `C[C@H]1[C@@H](CCC(=O)Nc2ccc(F)cc2)O[C@@H]2O[C@]3(C)CC[C@@H]4[C@H](C)CC[C@@H]1[C@@]24OO3`, for which the Potency entry is “inactive”.

Regarding `CN1CCN(CCCN2c3ccccc3Sc3ccc(S(=O)(=O)N(C)C)cc32)CC1`, the Potency is 1140 nM (active).

On to `CN1C[C@H](C(=O)N[C@]2(C)O[C@@]3(O)[C@@H]4CCCN4C(=O)[C@H](Cc4ccccc4)N3C2=O)C[C@@H]2c3cccc4[nH]cc(c34)C[C@H]21`, for which the Potency entry is “inactive”.

Turning to `CCc1ccc(OCc2ccccc2C(=O)Nc2ccc3nc(C)cc(N)c3c2)cc1`, the Potency result is “inactive”.

Regarding `CN(C)CCOC(c1ccccc1)c1ccccc1`, the Potency was 1500 nM (active).

For the compound `CN1CC[C@H](CN2c3ccccc3Sc3ccccc32)C1`, the Potency entry was “inactive”.

For `C[C@@H]1CCC2[C@@H](C)[C@@H](O)O[C@@H]3O[C@@]4(C)CC[C@@H]1[C@@]23OO4` (some centres not stated), the Potency entry is “inactive”.

Regarding `CC(=O)N(O)CCCP(=O)(O)O`, the Potency entry is “inactive”.

For the compound `O=C(Nc1ccc(Cl)cc1)Nc1ccc(Cl)c(Cl)c1`, the Potency result is “inactive”.

Regarding `COCC(=O)O[C@]1(CCN(C)CCCc2nc3ccccc3[nH]2)CCc2cc(F)ccc2[C@@H]1C(C)C`, the Potency entry is “inactive”.

With `C=Cc1c(C)c2cc3nc(cc4[nH]c(cc5nc(cc1[nH]2)C(C)=C5CCC(=O)OC)c(CCC(=O)O)c4C)[C@@]1(C)C3=CC=C(C(=O)OC)[C@H]1C(=O)OC`, the Potency was 359 nM (active).

`C[N+]1(C)CCC(=C(c2ccccc2)c2ccccc2)CC1`: the Potency result was “inactive”.

For the compound `CCCC(=O)O[C@]1(C(=O)CCl)[C@H](C)C[C@@H]2[C@H]3CCC4=CC(=O)C=C[C@]4(C)[C@@]3(F)C(=O)C[C@@]21C`, the Potency result was “inactive”.

For the compound `CC(C)C[C@@H]1NC(=O)[C@H](CCCN)NC(=O)[C@H](C(C)C)NC(=O)[C@@H]2CCCN2C(=O)[C@@H](Cc2ccccc2)NC(=O)[C@H](CC(C)C)NC(=O)[C@H](CCCN)NC(=O)[C@H](C(C)C)NC(=O)[C@@H]2CCCN2C(=O)[C@@H](Cc2ccccc2)NC1=O` (cyclo(V[Orn]L[dF]PV[Orn]L[dF]P)), the Potency was 0.7 nM (active).

Take `Cc1oncc1C(=O)Nc1ccc(C(F)(F)F)cc1`: the Potency result was “inactive”.

With `CCCCN(CCCC)CC(O)c1cc(Cl)cc2c1-c1ccc(Cl)cc1C2=Cc1ccc(Cl)cc1` (configuration not stated), the Potency result was “inactive”.

For `CCN(CC)CCCC(C)Nc1ccnc2cc(Cl)ccc12` (configuration not stated), the Potency result was “inactive”.

Take `C[C@H]1[C@@H](OC(=O)CCC(=O)O)O[C@@H]2OC3(C)CC[C@H]4[C@H](C)CC[C@@H]1[C@@]24OO3`: the Potency entry was “inactive”.

Turning to `COc1cc(NC(C)CCCN)c2ncccc2c1` (configuration not stated), the Potency result is “inactive”.

In the case of `NC(=NCc1ccccc1)NC(=O)c1nc(Cl)c(N)nc1N`, the Potency result is “inactive”.

As for `COc1cc(C=CC(=O)CC(=O)C=Cc2ccc(O)c(OC)c2)ccc1O`, the Potency was 5300 nM (active).

Consider `O[C@H](c1cc(C(F)(F)F)nc2c(C(F)(F)F)cccc12)[C@H]1CCCCN1`, for which the Potency entry is “inactive”.

With `Cc1cccc(C)c1OCC(N)C(C)C` (configuration not stated), the Potency is 5950 nM (active).

Turning to `CCN(CC)CCOCCOC(=O)C(CC)(CC)c1ccccc1`, the Potency result is “inactive”.

Take `CC(=O)O[C@@]12CO[C@@H]1C[C@H](O)[C@@]1(C)C(=O)[C@H](O)C3=C(C)[C@@H](OC(=O)[C@H](O)[C@@H](NC(=O)OC(C)(C)C)c4ccccc4)C[C@@](O)([C@@H](OC(=O)c4ccccc4)[C@H]21)C3(C)C`: the Potency result is “inactive”.

As for `CCCC[C@@H]1C[C@@H](C(=O)NC([C@H](C)Cl)[C@H]2O[C@H](S)[C@H](O)[C@@H](O)[C@@H]2O)N(C)C1` (some centres not stated), the Potency result is “inactive”.

As for `O=C1C(=O)c2ccccc2C(O)=C1C1CCC(c2ccc(Cl)cc2)CC1` (configuration not stated), the Potency entry was “inactive”.

`Oc1cc(Cl)ccc1Oc1ccc(Cl)cc1Cl`: the Potency is 3350 nM (active).

For the origin of these results see PubChem BioAssay AID743326 (National Center for Advancing Translational Sciences (NCATS), 2014).
